# Activity calls are given as the source filed them.
# What was measured:
# [1] = system: Plasmodium falciparum Sir2 (PF13_0152, Sir2A); experiment: pfSir2 binders on small-molecule microarrays, primary screen, biochemical, small-molecule microarray, 635 nm fluorescence (AID 1098); conditions: small-molecule microarray binding, fluorescence 635 nm; higher = more signal;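 note: score merges spot fluorescence intensity with its signal-to-noise ratio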
# [2] = small-molecule microarray binders of probe aDKK1, primary screen, biochemical, biotinylated probe, 635/667 nm fluorescence (AID 1099); conditions: higher = more signal;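 note: score merges 667nm spot fluorescence with signal to noise across triplicate slides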
# [3] = small-molecule microarray binders of probe aCHRDL2, primary screen, biochemical, biotinylated probe, 635/667 nm fluorescence (AID 1100); conditions: higher = more signal
# [4] = splicing luciferase reporter signal modulators, primary screen, spliceosome inhibition project, cell-based, HEK293, splice +/- reporter (AID 1101); conditions: luminescence, 24 h, higher = more signal, called active from +8 up or from −8 down;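 note: HEK293 cells carrying a splicing-competent luciferase reporter gene; test concentration not given here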
# [5] = molecular target: Fibroblast growth factor 10 (Homo sapiens) (UniProt O15520); experiment: FGF10 binders on small-molecule microarrays, primary screen, biochemical, small-molecule microarray, 635 nm fluorescence (AID 1102); conditions: FGF10 binding, fluorescence 635 nm, higher = more signal
# Fibroblast growth factor 10 (Homo sapiens), sequence (O15520 whole entry, looked up): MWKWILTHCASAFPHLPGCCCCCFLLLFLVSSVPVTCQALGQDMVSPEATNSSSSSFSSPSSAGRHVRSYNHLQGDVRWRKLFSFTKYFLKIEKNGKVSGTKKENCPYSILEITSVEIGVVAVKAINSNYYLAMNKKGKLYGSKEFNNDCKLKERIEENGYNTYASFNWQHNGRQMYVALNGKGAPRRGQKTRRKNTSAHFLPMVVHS
# [6] = system: glycogen synthase kinase-3 (GSK3A per assay name; protocol says GSK3B); experiment: GSK3 binders on small-molecule microarrays, primary screen, biochemical, small-molecule microarray, 635 nm fluorescence, GSK3A (AID 1103); conditions: small-molecule microarray binding, fluorescence 635 nm; higher = more signal; note: the record names both GSK3A and GSK3B
# [7] = molecular target: Epidermal growth factor receptor (Homo sapiens) (UniProt P00533); experiment: EGFR binders on small-molecule microarrays, primary screen, biochemical, small-molecule microarray, 635 nm fluorescence (AID 1104); conditions: EGFR binding, higher = more signal;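 note: score merges 667 nm emission intensity with spot signal to noise over triplicate slides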
# Epidermal growth factor receptor (Homo sapiens), sequence (P00533 whole entry, looked up): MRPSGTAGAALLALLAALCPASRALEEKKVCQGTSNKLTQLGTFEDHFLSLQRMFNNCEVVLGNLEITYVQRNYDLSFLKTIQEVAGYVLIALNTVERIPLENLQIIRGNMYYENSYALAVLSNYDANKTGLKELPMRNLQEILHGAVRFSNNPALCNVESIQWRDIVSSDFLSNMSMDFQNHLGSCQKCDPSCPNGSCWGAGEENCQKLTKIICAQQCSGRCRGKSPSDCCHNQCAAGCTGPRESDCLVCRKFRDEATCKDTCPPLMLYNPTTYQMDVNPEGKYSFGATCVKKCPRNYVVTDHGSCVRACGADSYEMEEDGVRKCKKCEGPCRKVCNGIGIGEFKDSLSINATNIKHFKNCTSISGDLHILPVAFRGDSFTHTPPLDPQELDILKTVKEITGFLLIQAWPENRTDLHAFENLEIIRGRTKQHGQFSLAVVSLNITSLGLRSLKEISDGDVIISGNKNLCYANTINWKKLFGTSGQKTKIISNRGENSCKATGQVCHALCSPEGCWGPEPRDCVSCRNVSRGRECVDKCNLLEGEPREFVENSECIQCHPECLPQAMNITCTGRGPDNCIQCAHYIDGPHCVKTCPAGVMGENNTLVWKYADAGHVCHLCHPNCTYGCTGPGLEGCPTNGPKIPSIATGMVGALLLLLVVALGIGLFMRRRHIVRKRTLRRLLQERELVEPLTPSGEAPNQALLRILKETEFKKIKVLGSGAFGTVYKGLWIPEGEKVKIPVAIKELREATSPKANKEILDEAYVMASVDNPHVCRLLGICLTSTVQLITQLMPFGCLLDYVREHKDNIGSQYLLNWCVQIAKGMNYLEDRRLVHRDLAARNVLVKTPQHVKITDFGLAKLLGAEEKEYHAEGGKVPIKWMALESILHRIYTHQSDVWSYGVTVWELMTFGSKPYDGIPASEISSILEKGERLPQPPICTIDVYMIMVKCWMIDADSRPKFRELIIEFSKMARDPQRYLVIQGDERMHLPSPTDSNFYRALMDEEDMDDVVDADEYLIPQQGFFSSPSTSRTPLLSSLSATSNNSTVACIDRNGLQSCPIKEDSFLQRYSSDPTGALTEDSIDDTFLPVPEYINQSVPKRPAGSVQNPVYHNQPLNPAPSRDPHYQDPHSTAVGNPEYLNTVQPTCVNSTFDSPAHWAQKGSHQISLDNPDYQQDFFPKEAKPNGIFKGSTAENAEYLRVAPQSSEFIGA
# [8] = molecular target: Follistatin-related protein 3 (Homo sapiens) (UniProt O95633); experiment: FSTL3 binders on small-molecule microarrays, primary screen, biochemical, small-molecule microarray, 635 nm fluorescence (AID 1105); conditions: FSTL3 binding, higher = more signal;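 note: score merges emission near 667 nm and signal to noise per printed spot across three slides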
# Follistatin-related protein 3 (Homo sapiens), sequence (O95633 whole entry, looked up): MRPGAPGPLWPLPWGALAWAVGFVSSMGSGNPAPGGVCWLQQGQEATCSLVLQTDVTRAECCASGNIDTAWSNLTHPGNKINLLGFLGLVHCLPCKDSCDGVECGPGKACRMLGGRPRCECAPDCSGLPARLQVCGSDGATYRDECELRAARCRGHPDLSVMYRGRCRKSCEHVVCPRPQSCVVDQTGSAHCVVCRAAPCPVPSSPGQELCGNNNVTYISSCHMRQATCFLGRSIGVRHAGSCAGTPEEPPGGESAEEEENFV
# [9] = molecular target: Dickkopf-related protein 1 (Homo sapiens) (UniProt O94907); experiment: DKK1 binders on small-molecule microarrays, primary screen, biochemical, small-molecule microarray, 635 nm fluorescence scan (AID 1106); conditions: DKK1 binding, higher = more signal;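 note: score merges emission near 667 nm with signal to noise over three replicate slides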
# Dickkopf-related protein 1 (Homo sapiens), sequence (O94907 whole entry, looked up): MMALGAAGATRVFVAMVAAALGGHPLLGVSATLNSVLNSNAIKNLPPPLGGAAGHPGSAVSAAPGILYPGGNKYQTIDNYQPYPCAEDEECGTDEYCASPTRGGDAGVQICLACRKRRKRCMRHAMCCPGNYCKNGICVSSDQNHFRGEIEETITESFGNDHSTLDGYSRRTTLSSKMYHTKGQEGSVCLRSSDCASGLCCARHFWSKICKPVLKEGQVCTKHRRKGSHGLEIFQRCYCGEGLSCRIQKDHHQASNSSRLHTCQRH
# [10] = system: Inhibin beta A chain (activin A); experiment: INHBA (activin A) binders on microarrays, primary screen, biochemical, small-molecule microarray, 635 nm fluorescence scan (AID 1107); conditions: small-molecule microarray binding, higher = more signal;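 note: mouse activin A protein probed at 4.33 µg/mL on printed slides; score merges bound-protein fluorescence near 667 nm with spot signal-to-noise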
# [11] = system: Human papillomavirus type 1a protein E7 (residues 44-93); experiment: HPV1a E7 fragment binders on microarrays, primary screen, biochemical, small-molecule microarray, residues 44-93, 635 nm fluorescence (AID 1108); conditions: small-molecule microarray binding, fluorescence 635 nm; higher = more signal;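 note: E7 fragment applied at 1 µg/mL in TBST for 1 h at 4 C; score combines spot fluorescence with its signal to noise ratio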
# [12] = modulators of HCV replicon luciferase signal, primary screen, HCV replication inhibitor project, Huh7 cells, luciferase reporter (AID 1109); conditions: 48 h, higher = more signal;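 note: huh7 hepatoma cells harbouring a luciferase neomycin HCV replicon reporter; luciferase luminescence as measure of HCV replicon replication; test concentration not given here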
# [13] = molecular target: Left-right determination factor 2 (Homo sapiens) (UniProt O00292); experiment: LEFTY2 binders on small-molecule microarrays, primary screen, biochemical, small-molecule microarray, 635 nm fluorescence scan (AID 1110); conditions: LEFTY2 binding, higher = more signal
# Left-right determination factor 2 (Homo sapiens), sequence (O00292 whole entry, looked up): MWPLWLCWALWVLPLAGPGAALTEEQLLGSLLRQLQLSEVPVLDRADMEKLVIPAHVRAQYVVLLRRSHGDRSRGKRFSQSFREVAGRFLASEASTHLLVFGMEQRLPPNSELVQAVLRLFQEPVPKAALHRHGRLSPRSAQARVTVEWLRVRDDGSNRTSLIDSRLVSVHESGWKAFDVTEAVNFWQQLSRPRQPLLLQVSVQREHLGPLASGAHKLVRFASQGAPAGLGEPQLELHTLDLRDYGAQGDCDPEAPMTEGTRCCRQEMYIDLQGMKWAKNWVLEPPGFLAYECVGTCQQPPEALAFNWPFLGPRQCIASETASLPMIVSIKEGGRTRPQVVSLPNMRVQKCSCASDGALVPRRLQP
# [14] = molecular target: Calmodulin-1 (Homo sapiens) (UniProt P0DP23); experiment: CALM1 binders on microarrays, EGTA buffer, profiling panel, biochemical, small-molecule microarray, Cy5-labelled CALM1 (AID 1111); conditions: Cy5-CALM1 binding fluorescence, higher = more signal;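 note: labelled calmodulin applied in Tris saline Tween buffer holding calcium plus EGTA and DTT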
# [15] = molecular target: Calmodulin-1 (Homo sapiens) (UniProt P0DP23); experiment: calcium-bound CALM1 binders on microarrays, profiling panel, artefact control for SMM control-protein annotation, biochemical, small-molecule microarray, Cy5-labelled CALM1, plus calcium (AID 1112); conditions: Cy5-CALM1 binding fluorescence, higher = more signal;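 note: score merges spot fluorescence with signal to noise from triplicate slides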
# [16] = small-molecule microarray binders of probe aWnt5a, primary screen, biochemical, biotinylated probe, 635/667 nm fluorescence (AID 1113); conditions: higher = more signal;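 note: score merges 667 nm fluorescence intensity with signal-to-noise per printed feature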
# [17] = small-molecule microarray binders of probe aShh, primary screen, biochemical, biotinylated probe, 635/667 nm fluorescence (AID 1114); conditions: higher = more signal;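 note: probe is biotin-labelled aShh protein from a stem cell growth factor screen; measures binding of labelled protein to compounds printed on the slide; score merges feature fluorescence at 667 nm with signal-to-noise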
# [18] = small-molecule microarray binders of probe aNog, primary screen, biochemical, biotinylated probe, 635/667 nm fluorescence (AID 1115); conditions: higher = more signal;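 note: probe is biotinylated aNog protein used at 0.15 µg/mL for 1 h at 4 C; z-score combines 667 nm fluorescence of each spot with its signal to noise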
# [19] = molecular target: Torsin-1A-interacting protein 1 (Homo sapiens) (UniProt Q5JTV8); experiment: LAP1 binders from COS7 cell lysate, primary screen, small-molecule microarray, 635/667 nm fluorescence (AID 1116); conditions: COS7-hLAP1 lysate binding, 635 nm fluorescence, higher = more signal
# Torsin-1A-interacting protein 1 (Homo sapiens), sequence (Q5JTV8 whole entry, looked up): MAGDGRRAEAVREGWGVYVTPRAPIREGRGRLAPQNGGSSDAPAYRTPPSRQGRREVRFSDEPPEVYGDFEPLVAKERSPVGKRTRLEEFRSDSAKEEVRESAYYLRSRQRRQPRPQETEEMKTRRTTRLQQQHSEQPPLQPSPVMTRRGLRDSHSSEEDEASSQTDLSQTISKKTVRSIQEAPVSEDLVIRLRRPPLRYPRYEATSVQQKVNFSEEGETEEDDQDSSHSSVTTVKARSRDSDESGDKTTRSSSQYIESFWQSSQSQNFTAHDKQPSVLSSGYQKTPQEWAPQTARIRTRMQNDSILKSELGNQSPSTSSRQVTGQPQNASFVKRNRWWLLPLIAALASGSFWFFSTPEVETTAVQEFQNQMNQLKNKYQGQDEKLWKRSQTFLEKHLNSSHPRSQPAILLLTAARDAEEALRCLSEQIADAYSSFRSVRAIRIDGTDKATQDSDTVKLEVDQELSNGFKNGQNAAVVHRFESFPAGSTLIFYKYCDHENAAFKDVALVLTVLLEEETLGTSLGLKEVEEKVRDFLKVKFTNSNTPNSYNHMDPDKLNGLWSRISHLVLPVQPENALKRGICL
# [20] = molecular target: Alpha-bungarotoxin (Bungarus multicinctus) (UniProt P60615); experiment: alpha-bungarotoxin binders on microarray, profiling panel, artefact control for SMM control protein annotation, biochemical, small-molecule microarray, Alexa647 label, 635/667 nm fluorescence (AID 1117); conditions: alpha-BTX-A647 binding fluorescence, higher = more signal
# Alpha-bungarotoxin (Bungarus multicinctus), sequence (P60615 whole entry, looked up): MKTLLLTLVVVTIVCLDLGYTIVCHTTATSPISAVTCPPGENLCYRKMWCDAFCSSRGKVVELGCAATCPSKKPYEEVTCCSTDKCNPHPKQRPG
Structure (SMILES),composite z-score [1],composite z-score [2],composite z-score [3],z-score [4],composite z-score [5],composite z-score [6],composite z-score [7],composite z-score [8],composite z-score [9],composite z-score [10],composite z-score [11],z-score [12],composite z-score [13],composite z-score [14],composite z-score [15],composite z-score [16],composite z-score [17],composite z-score [18],composite z-score [19],composite z-score [20]
O=C1C2C=CC(C(O)c3ccc(Br)cc3)N(Nc3ccccc3)C2C(=O)N1c1ccccc1 (stereo not given),0.489,-0.0556,0.504,1.34 (inactive),0.295,0.435,0.181,0.429,-0.25,1.23,0.699,0.393,-0.853,0.863,0.29,0.0151,0.389,1.26,0.661,1.2
COc1cccc(C[C@H]2C[C@@H](CO[Si](C(C)C)(C(C)C)C(C)C)N3C(=O)[C@]4(C(C)=O)O[C@]23[C@H]2C(=O)N(C)C(=O)[C@H]24)c1,0.817,-0.0616,-0.463,-1.29 (inactive),0.759,1.02,0.468,1.09,0.53,-0.254,1.01,-3.15,0.717,0.293,-0.23,-0.0721,0.138,-0.158,0.102,0.866
CC1C=C(CCCO)C=C(C(=O)OCCS(C)(=O)=O)C(C(=O)OCCS(C)(=O)=O)=CN1Cc1cccc(OC(F)(F)F)c1 (stereo not given),1.11,0.111,0.297,1.01 (inactive),0.243,0.621,-0.235,0.113,-0.385,0.829,1.11,-1.82,-0.152,1.7,1.09,0.027,0.481,1.27,2.99,0.761
Cc1ccc(S[C@]2(C(=O)NCc3ccccc3)CC(=O)N(C3Cc4ccccc4C3)[C@@H]2c2ccc(CO)cc2I)cc1,0.976,0.699,0.995,-1.83 (inactive),-0.699,-0.488,-0.807,-0.645,-1.13,0.889,0.241,-1.63,-1.53,-0.733,-0.0933,-0.0896,-0.364,-0.0496,-0.129,1.3
CCCC=C(CCC)[C@@H](NS(=O)(=O)CC)c1ccccc1,0.903,0.303,0.726,-3.42 (inactive),0.601,1.12,0.167,0.388,-0.328,0.147,1.37,-2.68,-0.0866,1.37,0.855,0.0516,0.949,1.26,0.806,0.157
COCCOC(=O)N1C(=O)[C@@]2(c3ccccc31)[C@H](c1ccc(OCCO)cc1)N1[C@H](c3ccccc3)[C@H](c3ccccc3)OC(=O)[C@H]1[C@@H]2C(=O)NC[C@H](O)c1ccccc1,1.32,0.161,0.568,-0.353 (inactive),1.2,0.777,0.146,1.38,0.362,0.526,1.44,-1.95,0.0792,0.718,0.716,-0.0758,-0.141,0.554,0.839,1.92
COCC1=C([C@H](O)CCc2ccccc2)[C@H](CO)[C@@H]2C(=O)N(C)C(=O)[C@@H]2C1,-0.129,-0.541,-0.578,0.559 (inactive),0.397,0.189,0.456,0.0826,0.408,0.42,-0.121,0.216,0.394,-0.205,-0.783,-0.104,-0.164,-0.172,0.478,-0.152
COCCCNC(=O)[C@@H]1c2ccccc2C(=O)N(c2ccc(C)cn2)[C@H]1c1ccc(CO)cc1,1.21,-0.281,1.01,-0.517 (inactive),-1.87,-1.19,-2.24,-1.84,-1.42,-1.84,-0.745,0.176,-1.83,-0.878,-0.827,-0.363,-0.19,-0.244,-2.83,-0.958
CC1=C2[C@@H](CCc3ccccc3)OB(O)C[C@@H]2[C@@H]2C(=O)C=CC(=O)[C@@H]2C1,0.338,-0.102,-0.48,3.33 (inactive),1.28,0.612,0.309,0.853,0.636,0.729,0.808,-2.13,1.12,0.281,-0.172,0.0101,-0.214,-0.375,0.464,1.2

# From PubChem BioAssay
